The source of these data is PubChem BioAssay (EPA / NIEHS).

Read-out in test [1]: TIMP metallopeptidase inhibitor 1 (TIMP1), TIMP1 (gene 7076)
Put plainly: BSK_hDFCGF_TIMP1: BioMAP Diversity Plus: hDFCGF Assay for TIMP metallopeptidase inhibitor 1 (TIMP1) Biomarker Activity (AID 2283062). The settings on record: primary human foreskin fibroblasts; actives raise or lower the signal. An outline of the steps:
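Primary human foreskin fibroblasts in the hDFCGF system were dosed with compound for 24 h, then TIMP-1 was measured by ELISA. Activity was fitted bidirectionally relative to DMSO control; parallel SRB staining assessed cytotoxicity.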

Read-out in test [2]: Monokine induced gamma interferon (MIG), CXCL9 (gene 4283)
Put plainly: BSK_hDFCGF_MIG: BioMAP Diversity Plus: hDFCGF Assay for Monokine induced gamma interferon (MIG) Biomarker Activity (AID 2283063). As to conditions: primary human foreskin fibroblasts; actives raise or lower the signal. The procedure, abridged:
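ELISA read-out of MIG from primary human dermal fibroblasts 24 h post-dosing. Gain or loss of signal fitted bidirectionally, DMSO as baseline.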

Read-out in test [3]: Matrix Metallopeptidase 1 (MMP1), MMP1 (gene 4312)
Put plainly: BSK_hDFCGF_MMP1: BioMAP Diversity Plus: hDFCGF Assay for Matrix Metallopeptidase 1 (MMP1) Biomarker Activity (AID 2283064). As to conditions: primary human foreskin fibroblasts; actives raise or lower the signal. The procedure, abridged: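 hDFCGF primary fibroblasts (human foreskin); chemical added; 24 h; MMP1 by ELISA; bidirectional fit vs DMSO.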

Read-out in test [4]: Vascular cell adhesion molecule 1 (VCAM1), VCAM1 (gene 7412)
Nature of the test: BSK_hDFCGF_VCAM1: BioMAP Diversity Plus: hDFCGF Assay for Vascular cell adhesion molecule 1 (VCAM1) Biomarker Activity (AID 2283065).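 On AC50: VCAM-1 protein level quantified by ELISA after 24 h chemical exposure.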 As to conditions: primary human foreskin fibroblasts; actives raise or lower the signal. The procedure, abridged:
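Primary human foreskin fibroblasts (hDFCGF system) were dosed with chemical and VCAM-1 was measured by ELISA 24 h later. Bidirectional curve fitting used DMSO as negative control and activity baseline.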

Read-out in test [5]: Plasminogen activator inhibitor-1 (PAI1), SERPINE1 (gene 5054)
Nature of the test: BSK_hDFCGF_PAI1: BioMAP Diversity Plus: hDFCGF Assay for Plasminogen activator inhibitor-1 (PAI1) Biomarker Activity (AID 2283066). As to conditions: primary human foreskin fibroblasts; actives raise or lower the signal. The procedure, abridged: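 PAI-1 levels, determined by ELISA, served as the endpoint in human foreskin fibroblast cultures exposed to compound for 24 h, with DMSO as baseline.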

Read-out in test [6]: Intercellular Adhesion Molecule 1 (ICAM1), ICAM1 (gene 3383)
Nature of the test: BSK_KF3CT_ICAM1: BioMAP Diversity Plus: KF3CT Assay for Intercellular Adhesion Molecule 1 (ICAM1) Biomarker Activity (AID 2283067). As to conditions: primary human keratinocytes with fibroblasts; actives raise or lower the signal. An outline of the steps: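 Human keratinocyte plus foreskin fibroblast primary co-culture was exposed to chemical for 24 h. ICAM-1 was then quantified by ELISA, and the data were fit bidirectionally against DMSO as the negative control and baseline.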

Read-out in test [7]: Interferon-gamma inducible Protein 10 (IP10), CXCL10 (gene 3627)
Nature of the test: BSK_KF3CT_IP10: BioMAP Diversity Plus: KF3CT Assay for Interferon-gamma inducible Protein 10 (IP10) Biomarker Activity (AID 2283068). As to conditions: primary human keratinocytes with fibroblasts; actives raise or lower the signal. The procedure, abridged: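 ELISA read-out of IP-10 after 24 h chemical dosing of human skin primary co-culture (keratinocytes, foreskin fibroblasts). Gain or loss of signal relative to DMSO, bidirectional curve fit.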

The nature of test [8]: BSK_KF3CT_SRB: Viability Assessment in the BioMAP Diversity Plus: KF3CT Assay (AID 2283069).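 Further: total protein by sulforhodamine B staining as a cytotoxicity measure; read 24 h after compound addition; fitted for both signal gain and loss against DMSO baseline.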 The settings on record: primary human keratinocytes with fibroblasts. The procedure, abridged:
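Keratinocytes co-cultured with foreskin fibroblasts (human primary); chemical added, 24 h; fix 10% TCA, stain 0.1% SRB, A560. Bidirectional fit vs DMSO.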

Read-out in test [9]: Interleukin-1 alpha (IL1a), IL1A (gene 3552)
Put plainly: BSK_KF3CT_IL1a: BioMAP Diversity Plus: KF3CT Assay for Interleukin-1 alpha (IL1a) Biomarker Activity (AID 2283070). As to conditions: primary human keratinocytes with fibroblasts; actives raise or lower the signal. An outline of the steps: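 Chemicals were dosed onto co-cultured human keratinocytes and foreskin fibroblasts, IL-1a was quantified by ELISA at 24 h, and activity was fitted in both directions relative to DMSO controls.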

Read-out in test [10]: TIMP metallopeptidase inhibitor 2 (TIMP2), TIMP2 (gene 7077)
Put plainly: BSK_KF3CT_TIMP2: BioMAP Diversity Plus: KF3CT Assay for TIMP metallopeptidase inhibitor 2 (TIMP2) Biomarker Activity (AID 2283071). The settings on record: primary human keratinocytes with fibroblasts; actives raise or lower the signal. The procedure, abridged:
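Keratinocyte–fibroblast co-culture, 24 h exposure; TIMP-2 ELISA, DMSO-normalised bidirectional fit. Parallel SRB (0.1%, TCA-fixed, 560 nm) total-protein staining gauges cytotoxicity.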

Read-out in test [11]: Transforming growth factor beta 1 (TGFb1), TGFB1 (gene 7040)
Nature of the test: BSK_KF3CT_TGFb1: BioMAP Diversity Plus: KF3CT Assay for Transforming growth factor beta 1 (TGFb1) Biomarker Activity (AID 2283072). As to conditions: primary human keratinocytes with fibroblasts; actives raise or lower the signal. An outline of the steps: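 Signal changes in either direction, relative to DMSO, define activity here. TGF-b1 is read by ELISA from a human keratinocyte-fibroblast co-culture 24 h post-dose.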

Read-out in test [12]: C-C motif chemokine 2 (Homo sapiens) (UniProt P13500)
Nature of the test: BSK_KF3CT_MCP1: BioMAP Diversity Plus: KF3CT Assay for Monocyte Chemoattractant Protein 1 (MCP1/CCL2) Biomarker Activity (AID 2283073). The settings on record: primary human keratinocytes with fibroblasts; actives raise or lower the signal. An outline of the steps: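 Human keratinocyte plus foreskin fibroblast primary co-culture exposed to chemical for 24 h. MCP-1 levels measured by ELISA. Bidirectional curve fitting relative to DMSO negative control as baseline.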

Read-out in test [13]: Matrix Metallopeptidase 9 (MMP9), MMP9 (gene 4318)
Nature of the test: BSK_KF3CT_MMP9: BioMAP Diversity Plus: KF3CT Assay for Matrix Metallopeptidase 9 (MMP9) Biomarker Activity (AID 2283074).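 On AC50: MMP9 protein level quantified by ELISA in the co-culture.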 As to conditions: primary human keratinocytes with fibroblasts; actives raise or lower the signal. The procedure, abridged:
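Human keratinocyte/foreskin fibroblast co-culture; compound added; 24 h; MMP-9 by ELISA; bidirectional fit vs DMSO baseline.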

Read-out in test [14]: urokinase plasminogen activator (uPA), PLAU (gene 5328)
Put plainly: BSK_KF3CT_uPA: BioMAP Diversity Plus: KF3CT Assay for urokinase plasminogen activator (uPA) Biomarker Activity (AID 2283075). As to conditions: primary human keratinocytes with fibroblasts; actives raise or lower the signal. The procedure, abridged: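 ELISA readout of uPA, analyzed for signal gain or loss relative to DMSO, from a human primary keratinocyte–foreskin fibroblast co-culture measured 24 h after chemical treatment.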

Read-out in another test: CD40, CD40 (gene 958)
Put plainly: BSK_LPS_CD40: BioMAP Diversity Plus: LPS Assay for CD40 Biomarker Activity (AID 2283076). The settings on record: primary human HUVEC with PBMC; actives raise or lower the signal. An outline of the steps: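 Primary human umbilical vein endothelial cells co-cultured with peripheral blood mononuclear cells, LPS-stimulated, were dosed with chemical and read 24 h later. CD40 levels were measured by ELISA and fitted bidirectionally against DMSO as negative control and baseline.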

Read-out in test [15]: E-selectin (Homo sapiens) (UniProt P16581)
Put plainly: BSK_LPS_Eselectin: BioMAP Diversity Plus: LPS Assay for Eselectin Biomarker Activity (AID 2283077). The settings on record: primary human HUVEC with PBMC; actives raise or lower the signal. The procedure, abridged: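 Human umbilical vein endothelial cells co-cultured with peripheral blood mononuclear cells under LPS stimulation; E-selectin measured by ELISA 24 h after chemical dosing. Activity fitted bidirectionally against DMSO as negative control and baseline.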

Read-out in test [16]: Interleukin-8 (IL8), CXCL8 (gene 3576)
Put plainly: BSK_LPS_IL8: BioMAP Diversity Plus: LPS Assay for Interleukin-8 (IL8) Biomarker Activity (AID 2283078). As to conditions: primary human HUVEC with PBMC; actives raise or lower the signal. An outline of the steps: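 Human umbilical vein endothelial cells co-cultured with PBMC were stimulated with LPS; IL-8 levels were measured by ELISA 24 h after chemical dosing. Activity was fitted bidirectionally against DMSO as negative control and baseline.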

Test [17] in a line: BSK_LPS_SRB: Viability Assessment in the BioMAP Diversity Plus: LPS Assay (AID 2283079).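 Further: total protein by sulforhodamine B absorbance as a cytotoxicity measure; measured one day after compound addition; fitted in both directions against DMSO so loss or gain of signal counts.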 The settings on record: primary human HUVEC with PBMC. The procedure, abridged:
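Human umbilical vein endothelial cells co-cultured with PBMC (LPS system) were dosed for 24 h. Total protein was stained with 0.1% sulforhodamine B after 10% TCA fixation, read at 560 nm, and fitted bidirectionally against DMSO baseline.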

Read-out in test [18]: Monocyte Chemoattractant Protein-1 (MCP1), CCL2 (gene 6347)
Nature of the test: BSK_LPS_MCP1: BioMAP Diversity Plus: LPS Assay for Monocyte Chemoattractant Protein-1 (MCP1) Biomarker Activity (AID 2283081).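 Further: co-culture stimulated with LPS; secreted MCP-1 protein quantified by ELISA in culture supernatant.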 The settings on record: primary human HUVEC with PBMC; actives raise or lower the signal. An outline of the steps: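 HUVEC plus PBMC co-culture (human primary cells, LPS system) exposed to test chemical for 24 h; MCP-1 measured by ELISA. Bidirectional curve fitting against DMSO baseline; parallel SRB total-protein staining flags overt cytotoxicity.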

Read-out in test [19]: Interleukin-1 alpha (IL1a), IL1A (gene 3552)
Put plainly: BSK_LPS_IL1a: BioMAP Diversity Plus: LPS Assay for Interleukin-1 alpha (IL1a) Biomarker Activity (AID 2283080). The settings on record: primary human HUVEC with PBMC; actives raise or lower the signal. An outline of the steps:
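Human umbilical vein endothelial cells co-cultured with peripheral blood mononuclear cells were LPS-stimulated and exposed to test chemicals for 24 h. IL-1 alpha was quantified by ELISA, with bidirectional curve fitting against DMSO as the negative control and baseline.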

The structures appear in SMILES notation. Activity calls are given as the source filed them. How the source made its calls: active means hit-call score of the fitted dose curve at least 0.9, where 1 is the maximum; inactive means score below 0.9.

E-selectin (Homo sapiens), sequence (P16581 whole entry, looked up): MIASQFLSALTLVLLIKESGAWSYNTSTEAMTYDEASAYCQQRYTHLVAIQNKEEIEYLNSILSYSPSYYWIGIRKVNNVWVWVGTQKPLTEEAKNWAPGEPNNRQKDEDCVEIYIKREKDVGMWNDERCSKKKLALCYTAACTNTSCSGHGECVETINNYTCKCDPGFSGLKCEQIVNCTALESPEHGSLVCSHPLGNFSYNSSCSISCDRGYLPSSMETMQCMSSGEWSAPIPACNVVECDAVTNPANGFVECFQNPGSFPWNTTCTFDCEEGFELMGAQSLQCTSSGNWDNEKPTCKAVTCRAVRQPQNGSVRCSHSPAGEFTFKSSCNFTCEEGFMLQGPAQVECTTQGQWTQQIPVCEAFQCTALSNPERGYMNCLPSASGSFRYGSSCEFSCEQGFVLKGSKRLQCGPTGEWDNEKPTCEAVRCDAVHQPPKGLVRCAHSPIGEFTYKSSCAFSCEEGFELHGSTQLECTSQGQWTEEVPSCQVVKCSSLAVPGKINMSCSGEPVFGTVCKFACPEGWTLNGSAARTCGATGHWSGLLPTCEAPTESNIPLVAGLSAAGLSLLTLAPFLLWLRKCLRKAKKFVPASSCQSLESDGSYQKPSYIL

What is called AC50 is the concentration at which the activity in the assay is half-maximal. With `CC(C)(C)c1csc(-c2cc3cc(OCc4ccccc4CC(=O)O)ccc3o2)n1`, the AC50 in test [1] was 15.5 µM (active); in [2], 15.2 µM (active); in test [3], 14.5 µM (active); in test [4], 10.1 µM (active); in [5] it was 11.3 µM (active); in test [6], 24.3 µM (active). For the same compound, the AC50 in test [7] was 9.6 µM (active); in [8] it was 12.6 µM (active); in test [9], 33 µM (active); in [10], 20.3 µM (active); in test [11] it was 10.8 µM (active); in [12], 20 µM (active). Besides, the AC50 in test [13] was 13.7 µM (active); in [14] it was 20.7 µM (active); with CD40, CD40 (gene 958), 20.7 µM (active); in test [15] it was 30.9 µM (active); in test [17] it was 20.9 µM (active); in [18] it was 22.6 µM (active). Also, in test [16], the result was inactive.

In the case of `C[C@]12CC[C@@H]3c4ccc(O)cc4CC[C@H]3[C@@H]1CC[C@H]2O`, the outcome in [1], in [2], in test [3], in [5], in test [6] and in [7] was inactive. Besides, the outcome in test [8], in test [9], in [10], in test [11], in test [12] and in test [13] was inactive. In addition, the outcome in test [14] is “inactive”; in the test with CD40, CD40 (gene 958), “inactive”; in test [15], “inactive”; in test [16], “inactive”. Besides, the AC50 was 15.4 µM (active) in [4], 9.95 µM (active) in [17] and 14.1 µM (active) in [18].

For the compound `CCN(CC)C(=O)c1cc(S(=O)(=O)Cc2ccccc2)c(N2CCC(c3ccccc3)CC2)cc1N(CC)CCN(C)C`, the result in test [1], in test [2], in [3], in test [4], in test [6] and in test [7] was inactive. Moreover, the result in [9], in test [10], in test [11], in test [12] and in test [14] was inactive. Moreover, the AC50 was 4.69 µM (active) in test [5]; 28 µM (active) in test [8]; 24 µM (active) in test [13]; 8.94 µM (active) in the test with CD40, CD40 (gene 958); 27.6 µM (active) in [15]; 18.7 µM (active) in test [16]. Also, the AC50 in [17] is 10.5 µM (active); in test [19] it was 8.53 µM (active); in test [18] it was 19.5 µM (active).
